Data on 13 compounds can be found in PubChem BioAssay (NCI).

Holding throughout (experiment): NCI-60 one-dose screen, 48 h (100 = growth as untreated, 0 = no growth, -100 = all killed)
For one test, the system named is SR leukemia. Conditions: 10 µM unless noted.
In another test the test system is RPMI-8226 leukemia. Conditions: 10 µM unless noted.
In the next test the test system is OVCAR-8 ovarian. Conditions: 10 µM unless noted.
A further test deals with OVCAR-5 ovarian. Conditions: 10 µM unless noted.
A further test has as its system OVCAR-4 ovarian. Conditions: 10 µM unless noted.
Another test has as its system SK-OV-3 ovarian. Conditions: 10 µM unless noted.
The subject of the next test is IGROV1 ovarian. Conditions: 10 µM unless noted.
The next test deals with OVCAR-3 ovarian. Conditions: 10 µM unless noted.
The next test has as its system HS 578T breast. Conditions: 10 µM.
For a further test, the system named is NCI/ADR-RES ovarian. Conditions: 10 µM unless noted.

The panel holds about 83,000 compounds, 20% with a hit somewhere; the sample as a whole holds those more often.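 In brief: 96-well plates, 48 h treatment, single concentration, percent growth endpoint.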 A number with no mark means an inactive call. The source made the active and inactive calls. Rule for the calls: active = growth percent below 10; inactive = the rest.

Consider `CCCCn1c(C)nc2cc(Nc3nc(N4CCCCC4)nc4nc[nH]c34)ccc21`, for which the growth was 31.2% in the test on SR leukemia; 40.3% in the test on RPMI-8226 leukemia; 30.1% in the test on OVCAR-8 ovarian; 50.1% in the test on OVCAR-5 ovarian; 19% with OVCAR-4 ovarian; 66.5% in the test with SK-OV-3 ovarian. The growth is 30.8% in the test on IGROV1 ovarian, 37.7% with OVCAR-3 ovarian, 43.8% in the test on HS 578T breast and 35% in the test with NCI/ADR-RES ovarian.

As for `CCCCCCCC(=O)SCC/C=C/[C@@H]1CC(=O)NCc2cccc(n2)C2=N[C@@](C)(CS2)C(=O)N[C@@H](C(C)C)C(=O)O1`, the growth is 13.7% with SR leukemia; 14.3% with RPMI-8226 leukemia; 7.64% (active) in the test on OVCAR-8 ovarian; 6.82% (active) in the test on OVCAR-5 ovarian; 18.3% in the test on OVCAR-4 ovarian; -31.4% (active) with SK-OV-3 ovarian. The growth in the test on IGROV1 ovarian was 3.42% (active); with OVCAR-3 ovarian, -26.5% (active); in the test on HS 578T breast, 15.4%; in the test on NCI/ADR-RES ovarian, 6.46% (active).

Consider `COc1cc2nc(Nc3cccc(Cl)c3)nc(N)c2cc1OC`, for which the growth was 67.4% in the test with SR leukemia; 35.7% with RPMI-8226 leukemia; 87.4% in the test on OVCAR-8 ovarian; 111% with OVCAR-5 ovarian; 72.7% with OVCAR-4 ovarian; 114% in the test on SK-OV-3 ovarian. Besides, the growth is 64.5% with IGROV1 ovarian, 89.2% in the test with OVCAR-3 ovarian, 109% in the test on HS 578T breast and 74.1% in the test with NCI/ADR-RES ovarian.

With `Cc1ccccc1Nc1nc2nonc2nc1Nc1cccc(C)c1C`, the growth is 66.8% with SR leukemia; 24.4% with RPMI-8226 leukemia; 54.3% with OVCAR-8 ovarian; 98.9% in the test on OVCAR-5 ovarian; 30.3% in the test on OVCAR-4 ovarian; 56.6% in the test with SK-OV-3 ovarian. In addition, the growth in the test on IGROV1 ovarian is 74%; in the test on OVCAR-3 ovarian, 35.8%; in the test with HS 578T breast, 72.6%; in the test on NCI/ADR-RES ovarian it was 56.5%.

For the compound `COc1ccc(-c2cc3c(oc2=O)-c2ccccc2OC3OC(C)=O)cc1` (stereo not given), the growth with SR leukemia was 80.7%; in the test with RPMI-8226 leukemia, 83.1%; in the test with OVCAR-8 ovarian, 107%; in the test on OVCAR-5 ovarian it was 111%; with OVCAR-4 ovarian, 90.7%; in the test with SK-OV-3 ovarian it was 93.4%. In addition, the growth in the test with IGROV1 ovarian is 103%; in the test on OVCAR-3 ovarian it was 109%; with HS 578T breast, 89%; with NCI/ADR-RES ovarian, 93.8%.

With `N#Cc1c(-c2ccc(Cl)cc2)csc1NC(=O)Nc1cccc(C(F)(F)F)c1`, the growth was 33% with SR leukemia; 3.99% (active) with RPMI-8226 leukemia; 11.4% with OVCAR-8 ovarian; 42.8% with OVCAR-5 ovarian; 10.4% in the test on OVCAR-4 ovarian; 9.45% (active) with SK-OV-3 ovarian. Moreover, the growth in the test on IGROV1 ovarian is 33.5%; with OVCAR-3 ovarian, -3.56% (active); in the test with HS 578T breast, 47.9%; with NCI/ADR-RES ovarian, 11.6%.

As for `Cc1cc(C(O)CN(C)C)cc2c1ccc1cc(C(C)C)ccc12` (stereo not given), the growth was -19.6% (active) with SR leukemia; -22.6% (active) in the test with RPMI-8226 leukemia; -46.5% (active) in the test on OVCAR-8 ovarian; 49.5% in the test with OVCAR-5 ovarian; -2.02% (active) in the test on OVCAR-4 ovarian; 83.7% with SK-OV-3 ovarian. The growth in the test on IGROV1 ovarian is -64.4% (active); in the test on OVCAR-3 ovarian, 64.7%; in the test on HS 578T breast, -0.73% (active); in the test on NCI/ADR-RES ovarian it was 59.8%.

For the compound `COC(=O)[C@H](C)NC(=O)[C@@H](OC)[C@@H]1Cc2cc3cc(OC4CC(OC5CC(O)C(O)C(C)O5)C(O)C(C)O4)c(C)c(O)c3c(O)c2C(=O)[C@H]1OC1CC(OC2CC(OC3CC(C)(O)C(O)C(C)O3)C(O)C(C)O2)C(O)C(C)O1` (stereo not given in full), the growth was 7.81% (active) with SR leukemia; -5.91% (active) in the test on RPMI-8226 leukemia; 9.19% (active) in the test with OVCAR-8 ovarian; 13.5% with OVCAR-5 ovarian; 0.165% (active) in the test with OVCAR-4 ovarian; 22.6% in the test with SK-OV-3 ovarian. Besides, the growth was 22.8% in the test on IGROV1 ovarian, 5.02% (active) in the test with OVCAR-3 ovarian, -7.37% (active) in the test with HS 578T breast and 75.4% with NCI/ADR-RES ovarian.

For `CCN(CC)Cc1cc(Nc2cc(C(F)(F)F)c(C#N)c3nc4ccccc4n23)ccc1O`, the growth is 12.8% in the test on SR leukemia; 0.326% (active) in the test on RPMI-8226 leukemia; 9.84% (active) in the test with OVCAR-8 ovarian; 31% with OVCAR-5 ovarian; 14.2% in the test with OVCAR-4 ovarian; -10.8% (active) with SK-OV-3 ovarian. The growth is 28.9% in the test with IGROV1 ovarian, 10.9% with OVCAR-3 ovarian, 22.8% with HS 578T breast and 6.79% (active) in the test with NCI/ADR-RES ovarian.

In the case of `Clc1ccc(Nc2nccc(Nc3ccc4[nH]ncc4c3)n2)cc1`, the growth in the test on SR leukemia is 2.66% (active); with RPMI-8226 leukemia it was 18.3%; with OVCAR-8 ovarian, 22.1%; in the test on OVCAR-5 ovarian it was 64.9%; in the test with OVCAR-4 ovarian it was 49.3%; in the test on SK-OV-3 ovarian, 88.4%. For the same compound, the growth with IGROV1 ovarian was 46.9%; with OVCAR-3 ovarian it was 52.1%; in the test on HS 578T breast, 61.5%; in the test on NCI/ADR-RES ovarian, 38.9%.

In the case of `Cc1ccc2oc(=O)cc(-c3cc(-c4cc5ccccc5oc4=O)nc(N)c3C#N)c2c1`, the growth in the test with SR leukemia was 74.3%; in the test with RPMI-8226 leukemia it was 72.9%; in the test on OVCAR-8 ovarian, 61.1%; with OVCAR-5 ovarian, 101%; with OVCAR-4 ovarian, 8.25% (active); in the test on SK-OV-3 ovarian, 78.8%. Moreover, the growth was 81.6% with IGROV1 ovarian, 77.1% with OVCAR-3 ovarian, 70.7% in the test on HS 578T breast and 80.4% in the test with NCI/ADR-RES ovarian.

Consider `C=CCCCOC1[C@H](OCc2ccccc2)C(OCc2ccccc2)C(OC)O[C@@H]1CNC(=O)c1cccc(I)c1` (stereo not given in full), for which the growth with SR leukemia is 26.7%; in the test on RPMI-8226 leukemia, 8.34% (active); with OVCAR-8 ovarian it was 51.8%; in the test with OVCAR-5 ovarian, 69%; in the test on OVCAR-4 ovarian, 22.6%; in the test on SK-OV-3 ovarian it was 45.5%. Besides, the growth with IGROV1 ovarian is 43.2%; in the test with OVCAR-3 ovarian, 50.1%; in the test on HS 578T breast, 79.7%; with NCI/ADR-RES ovarian it was 25.9%.

`Cc1cc(C)n(CC(=O)Nc2ccc(-c3nc4ccccc4s3)cc2)n1`: the growth in the test on SR leukemia is 99.4%; in the test on RPMI-8226 leukemia, 97.2%; in the test on OVCAR-8 ovarian, 99.7%; in the test on OVCAR-5 ovarian, 105%; with OVCAR-4 ovarian it was 97.8%; in the test on SK-OV-3 ovarian, 114%. Also, the growth with IGROV1 ovarian was 97.4%; in the test on OVCAR-3 ovarian it was 101%; in the test with HS 578T breast, 113%; in the test with NCI/ADR-RES ovarian, 103%.
